Screen size: about 5,500 compounds; about 2,000 (36%) were called active. Inconclusive results (about 18%) are left out. Cut-off read from the data, not from the text of the source: active = normalized growth mostly below about 0.91 (no sharp cut-off); inconclusive = no clear call, values can overlap the other calls; inactive = mostly above about 0.92. The list shows a part of the results. *1 amine or outer side, *2 acyl side, *3 side chain or, on linkers, in order; H or OH if unused. Where a SMILES comes first, the peptide text is derived from it. Bridges are numbered along the chain shown (N, C = ends). [ ]: non-standard residue; d: D form. The star is where a group is joined. ξ: configuration not given here. ΔAla(E,3-NHCONH2) = NC(=O)N/C=C(/N)C(=O)O; X2 = NC1=NCCC(C(N[*:1])C(=O)[*:2])N1; ξβ3hOrn = NCCCC(N)CC(=O)*; Dap = NC[CH](N)C(=O)O
Test: chemical genetic growth profiling, strain panel (AID 1159580);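 note: tested at 20 µM; growth read once vehicle control cultures reached saturation at 30 °C; 1 = growth at the plate median or of vehicle wells; lower values mean less growth of the strain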
Details: growth OD

Measured: normalized growth

NCCCC(N)CC(=O)NCC1NC(=O)C(CO)NC(=O)C(N)CNC(=O)C(C2CCN=C(N)N2)NC(=O)/C(=C\NC(N)=O)NC1=O (stereo not drawn) (H-[Dap]S[Dap](ξβ3hOrn)[ΔAla(E,3-NHCONH2)][X2]; lactam 1-C; configuration not given here)
inactive: S. cerevisiae deletion strains, locus YJR066W, strain TOR1, stronger effect = lower value 0.98 | S. cerevisiae deletion strains, locus YKL009W, strain mrt4, stronger effect = lower value 1.03 | S. cerevisiae deletion strains, locus YKL068W, stronger effect = lower value 1.01 | S. cerevisiae deletion strains, locus YKL085W, strain MDH1 (second series), stronger effect = lower value 1 | S. cerevisiae deletion strains, locus YKL085W, strain MDH1, stronger effect = lower value 1 | S. cerevisiae deletion strains, locus YKL160W, strain elf1, stronger effect = lower value 1.02 | S. cerevisiae deletion strains, locus YKR001C, strain vps1, stronger effect = lower value 1.01 | S. cerevisiae deletion strains, locus YKR026C, strain gcn3, stronger effect = lower value 1.01 | S. cerevisiae deletion strains, locus YKR091W, strain srl3, stronger effect = lower value 1 | S. cerevisiae deletion strains, locus YLL001W, strain dnm1, stronger effect = lower value 1.04 | S. cerevisiae deletion strains, locus YLL026W, stronger effect = lower value 1.04 | S. cerevisiae deletion strains, locus YLL041C, strain sdh2, stronger effect = lower value 1.02 | S. cerevisiae deletion strains, locus YLR027C, strain aat2, stronger effect = lower value 1.05 | S. cerevisiae deletion strains, locus YLR039C, strain RIC1, stronger effect = lower value 1.01 | S. cerevisiae deletion strains, locus YLR058C, strain SHM2, stronger effect = lower value 1.01 | S. cerevisiae deletion strains, locus YLR102C, strain apc9, stronger effect = lower value 1.02 | S. cerevisiae deletion strains, locus YLR113W, strain HOG1, stronger effect = lower value 1.05 | S. cerevisiae deletion strains, locus YLR221C, strain rsa3, stronger effect = lower value 0.993 | S. cerevisiae deletion strains, locus YLR258W, strain gsy2, stronger effect = lower value 1 | S. cerevisiae deletion strains, locus YLR262C, strain YPT6 (second series), stronger effect = lower value 1.03 | S. cerevisiae deletion strains, locus YLR262C, strain YPT6, stronger effect = lower value 1.04 | S. cerevisiae deletion strains, locus YLR268W, strain sec22, stronger effect = lower value 1.03 | S. cerevisiae deletion strains, locus YLR320W, strain mms22, stronger effect = lower value 0.989 | S. cerevisiae deletion strains, locus YLR330W, strain CHS5, stronger effect = lower value 1 | S. cerevisiae deletion strains, locus YLR342W, strain FKS1 (second series), stronger effect = lower value 1.01 | S. cerevisiae deletion strains, locus YLR342W, strain FKS1, stronger effect = lower value 1.03 | S. cerevisiae deletion strains, locus YLR357W, strain rsc2, stronger effect = lower value 1 | S. cerevisiae deletion strains, locus YLR370C, strain arc18, stronger effect = lower value 1.04 | S. cerevisiae deletion strains, locus YLR371W, strain rom2, stronger effect = lower value 0.999 | S. cerevisiae deletion strains, locus YLR384C, strain iki3, stronger effect = lower value 1.02 | S. cerevisiae deletion strains, locus YLR418C, strain cdc73, stronger effect = lower value 0.995 | S. cerevisiae deletion strains, locus YML016C, strain PPZ1, stronger effect = lower value 1 | S. cerevisiae deletion strains, locus YML032C, strain rad52, stronger effect = lower value 1.02 | S. cerevisiae deletion strains, locus YML120C, strain ndi1, stronger effect = lower value 1.05 | S. cerevisiae deletion strains, locus YML124C, strain tub3, stronger effect = lower value 1.01 | S. cerevisiae deletion strains, locus YMR058W, strain fet3, stronger effect = lower value 1.03 | S. cerevisiae deletion strains, locus YMR078C, strain ctf18, stronger effect = lower value 1.03 | S. cerevisiae deletion strains, locus YMR125W, strain sto1, stronger effect = lower value 0.993 | S. cerevisiae deletion strains, locus YMR129W, stronger effect = lower value 1.02 | S. cerevisiae deletion strains, locus YMR205C, strain PFK2, stronger effect = lower value 1.04 | S. cerevisiae deletion strains, locus YMR223W, strain ubp8, stronger effect = lower value 1.03 | S. cerevisiae deletion strains, locus YMR231W, strain pep5, stronger effect = lower value 1 | S. cerevisiae deletion strains, locus YMR263W, strain SAP30, stronger effect = lower value 1 | S. cerevisiae deletion strains, locus YMR307W, strain GAS1, stronger effect = lower value 1.06 | S. cerevisiae deletion strains, locus YNL067W, strain RPL9B, stronger effect = lower value 1.01 | S. cerevisiae deletion strains, locus YNL071W, strain lat1, stronger effect = lower value 0.994 | S. cerevisiae deletion strains, locus YNL183C, strain NPR1, stronger effect = lower value 0.988 | S. cerevisiae deletion strains, locus YNL209W, strain ssb2, stronger effect = lower value 0.998 | S. cerevisiae deletion strains, locus YNL233W, strain BNI4, stronger effect = lower value 0.974 | S. cerevisiae deletion strains, locus YNL248C, strain rpa49, stronger effect = lower value 0.98 | S. cerevisiae deletion strains, locus YNL250W, strain rad50, stronger effect = lower value 1.02 | S. cerevisiae deletion strains, locus YNL271C, strain bni1, stronger effect = lower value 1.03 | S. cerevisiae deletion strains, locus YNL298W, strain CLA4, stronger effect = lower value 1.03 | S. cerevisiae deletion strains, locus YNL307C, strain MCK1, stronger effect = lower value 1.03 | S. cerevisiae deletion strains, locus YNL322C, strain KRE1 (second series), stronger effect = lower value 1.02 | S. cerevisiae deletion strains, locus YNL322C, strain KRE1, stronger effect = lower value 1 | S. cerevisiae deletion strains, locus YNR049C, strain mso1, stronger effect = lower value 1.01 | S. cerevisiae deletion strains, locus YNR052C, strain pop2, stronger effect = lower value 1.01 | S. cerevisiae deletion strains, locus YOL012C, strain htz1 2.02 | S. cerevisiae deletion strains, locus YOL147C, strain pex11, stronger effect = lower value 1.01 | S. cerevisiae deletion strains, locus YOR001W, strain rrp6, stronger effect = lower value 1.03 | S. cerevisiae deletion strains, locus YOR061W, strain CKA2, stronger effect = lower value 1.01 | S. cerevisiae deletion strains, locus YOR069W, strain VPS5, stronger effect = lower value 1 | S. cerevisiae deletion strains, locus YOR070C, strain gyp1, stronger effect = lower value 0.994 | S. cerevisiae deletion strains, locus YOR080W, strain dia2, stronger effect = lower value 1.03 | S. cerevisiae deletion strains, locus YOR083W, strain WHI5, stronger effect = lower value 1.02 | S. cerevisiae deletion strains, locus YOR106W, strain vam3, stronger effect = lower value 1.04 | S. cerevisiae deletion strains, locus YOR136W, strain idh2, stronger effect = lower value 1.01 | S. cerevisiae deletion strains, locus YOR144C, strain elg1, stronger effect = lower value 1.02 | S. cerevisiae deletion strains, locus YOR184W, strain ser1, stronger effect = lower value 1.02 | S. cerevisiae deletion strains, locus YOR231W, strain MKK1, stronger effect = lower value 1.03 | S. cerevisiae deletion strains, locus YOR265W, strain rbl2, stronger effect = lower value 1.02 | S. cerevisiae deletion strains, locus YOR270C, strain vph1, stronger effect = lower value 1.09 | S. cerevisiae deletion strains, locus YOR290C, strain snf2, stronger effect = lower value 0.981 | S. cerevisiae deletion strains, locus YOR316C, strain cot1, stronger effect = lower value 1.05 | S. cerevisiae deletion strains, locus YPL051W, strain arl3, stronger effect = lower value 1.01 | S. cerevisiae deletion strains, locus YPL055C, strain LGE1, stronger effect = lower value 1.03 | S. cerevisiae deletion strains, locus YPL078C, strain atp4, stronger effect = lower value 1.06 | S. cerevisiae deletion strains, locus YPL106C, strain sse1, stronger effect = lower value 0.997 | S. cerevisiae deletion strains, locus YPL240C, strain hsp82, stronger effect = lower value 1.01 | S. cerevisiae deletion strains, locus YPL256C, strain CLN2, stronger effect = lower value 1.04 | S. cerevisiae deletion strains, locus YPR119W, strain clb2, stronger effect = lower value 1 | S. cerevisiae deletion strains, locus YPR141C, strain kar3, stronger effect = lower value 1.01 | S. cerevisiae deletion strains, locus YPR163C, strain tif3, stronger effect = lower value 1.02 | S. cerevisiae deletion strains, locus YPR167C, strain met16, stronger effect = lower value 1.01 | S. cerevisiae deletion strains, strain wtn01, stronger effect = lower value 1.04 | S. cerevisiae strains, strain wild type, stronger effect = lower value 1

Reference: PubChem BioAssay AID1159580 (chemical genetic matrix, 2015)
